PME-1 inh – blocks human protein phosphatase methylesterase 1; Q9Y570; recombinant PME-1, FP-Rh probe fluorescence polarization; inhibition, % at 5.9 µM; 320,000 tested, 0.53% active; AID 2130;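 active means inhibition above the campaign mean of all compounds plus 3 SD, cut at about 26% in these data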;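 further: competitive labeling of PME-1 active site by serine hydrolase directed probe; 0% = PME-1 with DMSO and 100% = wells lacking PME-1 enzyme; inhibitors block probe labeling so polarization falls and inhibition rises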
Target sequence (Q9Y570 whole entry, looked up): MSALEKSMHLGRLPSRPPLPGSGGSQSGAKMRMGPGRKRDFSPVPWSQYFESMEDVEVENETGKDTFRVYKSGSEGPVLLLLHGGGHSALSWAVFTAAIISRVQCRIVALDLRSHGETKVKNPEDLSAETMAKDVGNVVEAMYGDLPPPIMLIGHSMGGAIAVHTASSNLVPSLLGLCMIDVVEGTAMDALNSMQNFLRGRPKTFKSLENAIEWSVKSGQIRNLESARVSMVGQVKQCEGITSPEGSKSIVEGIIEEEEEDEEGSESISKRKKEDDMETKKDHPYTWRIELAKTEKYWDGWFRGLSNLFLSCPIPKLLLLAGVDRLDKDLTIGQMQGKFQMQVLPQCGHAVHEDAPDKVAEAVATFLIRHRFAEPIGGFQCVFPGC
Fam108B inh – counter-screen for RBBP9 inhibitors: inhibitors of mouse Fam108B | 300,000 tested, 0.33% active | AID 1947 | recombinant Fam108B, FP-Rh probe fluorescence polarization | inhibition, % at 9.51 µM;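 active means inhibition above the screen mean inhibition plus 3 SD, computed separately per campaign, cut at about 18% in these data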;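 further: inhibitors lower polarization as less probe binds the enzyme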
GSTO1 counter – blocks human GSTO1 in RBBP9 counter-screen. P78417. recombinant GSTO1, activity-based probe fluorescence polarization. inhibition, % at 5.96 µM. 300,000 tested, 1.1% active. AID 1974;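 active means inhibition above the campaign mean inhibition plus 3 SD, cut at about 35% in these data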;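 further: 0% = GSTO1-1 with DMSO and 100% = wells lacking GSTO1-1 enzyme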
Target sequence (P78417 whole entry, looked up): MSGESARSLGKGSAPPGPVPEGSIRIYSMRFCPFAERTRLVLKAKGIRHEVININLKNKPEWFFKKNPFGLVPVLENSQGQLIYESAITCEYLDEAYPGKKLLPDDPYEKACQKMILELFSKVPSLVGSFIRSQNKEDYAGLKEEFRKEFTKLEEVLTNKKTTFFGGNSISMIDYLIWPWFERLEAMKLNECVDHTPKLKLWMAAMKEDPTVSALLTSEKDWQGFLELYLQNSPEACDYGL
LYPLA1 inh – LYPLA1 (human) inhibition in PME1 counter-screen; O75608; recombinant LYPLA1, FP-Rh probe fluorescence polarization; inhibition, % at 5.9 µM; 320,000 tested, 0.16% active; AID 2174;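 active means inhibition above the mean of all tested compounds plus 3 SD, set per campaign, cut at about 14% in these data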;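 further: inhibitors block serine hydrolase probe labeling of LYPLA1 so polarization falls; 0% = enzyme with DMSO and 100% = wells lacking LYPLA1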
LYPLA2 inh – counter-screen for PME1 inhibitors: inhibitors of human LYPLA2 | 320,000 tested, 0.38% active | O95372 | inhibition, % at 5.9 µM | recombinant LYPLA2, FP-Rh probe fluorescence polarization;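 active means inhibition above the screen-wide mean plus 3 SD, limit set per campaign, cut at about 26% in these data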;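 further: 0% = LYPLA2 with DMSO and 100% = wells lacking LYPLA2 enzyme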
PAD4 inh – inhibitors of human PAD4; recombinant PAD4, RCA probe fluorescence polarization; AID 485272; inhibition, % at 6.36 µM; 330,000 tested, 0.41% active; Q9UM07;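 active means percent inhibition above a cutoff equal to the mean of all tested compounds plus 3 SD, cut at about 15% in these data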;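 further: 0% = PAD4 with RCA probe and DMSO and 100% = probe without PAD4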
An asterisk follows results filed as active; . = no result given. This is a sample that favours compounds with a hit; in the whole collection about 1.8% have one here.

SMILES | PME-1 inh | Fam108B inh | GSTO1 counter | LYPLA1 inh | LYPLA2 inh | PAD4 inh
CC(=O)c1cccc(OCC(O)CNCCOc2ccc(C)cc2)c1 (stereo not drawn) | 3.8 | 3.0 | 0.4 | 3.4 | 3.6 | -3.1
COc1ccc(C)cc1Nc1n[n+](-c2ccccc2)c(-c2ccc(N(C)C)cc2)s1 | 0.3 | 2.9 | 0.2 | 3.5 | 4.7 | -2.4
O=c1[nH]n2c(=O)c3c([nH]c2c1N=Nc1cccc(Cl)c1)CCCC3 | 58.1* | 9.0 | 10.0 | 11.9 | -0.7 | -2.6
O=C(COC(=O)Cc1ccc(Cl)cc1)Nc1ccccc1-c1ccccc1 | 2.2 | 0.3 | 36.4* | -2.8 | 4.0 | 1.6
O=C(Nc1cccc([N+](=O)[O-])c1)Nc1cccc([N+](=O)[O-])c1 | -6.6 | -5.3 | -6.5 | -21.2 | -24.6 | -0.2
CC(=O)Nc1ccc(OCC(O)Cn2nc(C)c(C)c2C)cc1 (stereo not drawn) | -3.9 | 2.9 | 7.6 | -0.5 | 2.4 | -0.4
Cc1ccc(N=Cc2c(O)ccc3ccccc23)cc1F | -5.7 | 0.8 | 30.6 | -0.8 | -3.7 | -5.3
CC1(c2ccc(OC(F)F)cc2)NC(=O)N(CC(=O)N2CCN(C(=O)c3ccco3)CC2)C1=O (stereo not drawn) | 0.2 | . | . | 0.0 | 0.0 | -9.8
COc1cccc(N=Nc2c(=O)[nH]n3c(=O)c4c([nH]c23)CCC4)c1 | 36.1* | 5.5 | 9.6 | 2.9 | -3.3 | -0.8
O=c1[nH]c(C2CCN(S(=O)(=O)c3ccc(C(F)(F)F)cc3)CC2)nc2c1nnn2Cc1cccc(F)c1 | 11.7 | -3.1 | 3.1 | -3.4 | 0.9 | -2.6
Cc1ccc(-n2nc(C)c3c2OC(N)=C(C#N)C3c2ccoc2)cc1 (stereo not drawn) | 5.6 | 0.9 | 35.6* | 2.3 | 2.4 | -11.0
COc1ccc(S(=O)(=O)N2CCC(CN3C(=O)c4cccc5cccc(c45)C3=O)CC2)cc1 | 10.0 | -9.4 | -5.3 | -2.4 | 4.6 | -2.9
Cc1ccc(C)c(N2C(=N)S/C(=C\c3ccc(-c4ccccc4C(=O)O)o3)C2=O)c1 | 6.2 | 4.8 | -43.2 | 4.5 | 6.1 | -13.7
COc1cc(/C=C2\N=C3CCCCCN3C2=O)ccc1O | 3.9 | 0.4 | 1.1 | 0.7 | 6.1 | -6.7
Cc1cccc(NC(=S)NCc2cccn2C)c1 | -2.8 | 4.5 | 37.5* | 1.4 | 0.2 | 2.4
CC1CC(C)CN(C(=O)COC(=O)c2c[nH]c3ccccc23)C1 (stereo not drawn) | 1.6 | . | . | 0.4 | 3.1 | 3.8
O=C(Nc1ccc(N2CCCC2)cc1)C(Cl)c1ccccc1 (stereo not drawn) | 5.9 | 0.3 | 35.1* | -1.4 | 0.1 | 5.0
COC(=O)N1C(=O)[C@@](c2ccccc2)(C(C)C)N1C(=O)OC | 11.0 | 1.4 | 3.1 | 0.1 | 2.6 | -3.0
CC1CCN(C(=O)c2ccc(SCc3ccccc3F)c([N+](=O)[O-])c2)CC1 | 3.5 | 3.7 | 0.5 | 9.6 | 34.3* | -1.1
Fc1ccc2cnc(-c3ccccc3F)cc2c1 | . | . | . | . | . | -4.1
Cc1cccc(N2CCN(C(=O)c3ccc(NC(=O)CC4SC(N5CCCC5)=NC4=O)cc3)CC2)c1C (stereo not drawn) | . | . | . | . | . | 0.7
CSCCC(NS(=O)(=O)c1ccccc1F)C(=O)NCCCn1nc(C)cc1C (stereo not drawn) | -1.8 | 0.9 | 2.1 | 3.0 | -0.1 | 7.0
Cc1nn(CC(=O)NCCCN2CCC(N3CCCCC3)CC2)c(=O)c2cc(-c3ccccc3)nn12 | -4.8 | -3.6 | 1.2 | 1.1 | 7.1 | -3.9
O=C(CC1C(=O)NCCN1C(=O)c1ccc(F)cc1)OCc1ccccc1 (stereo not drawn) | -13.3 | -7.7 | -7.5 | -1.3 | -3.7 | -0.5
CCOC(=O)c1c2ccc(OCC(=O)NN)cc2n2ccccc12 | 7.5 | 2.1 | 40.1* | 4.5 | 3.7 | -2.4
SMILES | PME-1 inh | Fam108B inh | GSTO1 counter | LYPLA1 inh | LYPLA2 inh | PAD4 inh
Cc1ccc2nc(CCl)[n+]([O-])c(-c3ccccc3)c2c1 | -3.6 | 0.5 | 35.5* | 1.9 | 25.1 | -9.8
CCn1c(C)c(/C=N/Nc2nc3ccccc3s2)c2ccccc21 | 35.3* | 5.5 | 2.4 | -16.4 | -12.7 | -3.5
CCN(CC)C(=O)CSc1nc2c(sc(=S)n2-c2ccccc2)c(=O)n1Cc1ccco1 | 63.1* | 4.9 | -3.2 | -4.8 | 0.8 | 5.3
CC(C)=CCN1CCNC(=O)C1CC(=O)NCc1nc(C)c(C)s1 (stereo not drawn) | -3.1 | 1.5 | 5.7 | 0.9 | 2.9 | 0.1
CCN(CC)c1ccc(/C=N/NC(=O)c2cc3ccccc3[nH]2)cc1 | 14.4 | 4.4 | -3.1 | -10.7 | -6.2 | 1.1
CC(NC(=O)COC(=O)/C=C/c1ccc2c(c1)OCO2)c1ccccc1 (stereo not drawn) | 2.3 | . | . | 1.2 | 7.4 | 2.1
CC(=O)c1c(C)cc(C)c(CSc2nnc(-c3ccco3)o2)c1C | 0.2 | -0.4 | 35.2* | -1.5 | 3.1 | 2.7
CCNc1ccc(Br)cc(C(=O)/C=C/c2c(Cl)cccc2Cl)c1=O | 13.4 | 17.9 | 36.7* | -3.4 | 4.9 | -7.2
COc1ccc(-n2c(C)cc(C(=O)CCl)c2C)cc1 | 9.6 | 0.7 | 97.0* | 1.1 | -1.7 | 1.9
Cc1nc2ccc(N)cc2s1 | -4.9 | 2.5 | 7.2 | -1.0 | -1.3 | -0.9
Cc1ccc(SCc2[nH]nc3c2C(c2ccco2)C(C#N)=C(N)O3)cc1 (stereo not drawn) | 6.1 | 3.2 | 36.6* | -2.0 | 3.7 | -8.9
CCOC(=O)C(C(C)=O)c1c(Br)c(O)c(O)c2c(C(=O)c3ccc(C)cc3)coc12 (stereo not drawn) | 0.0 | 6.0 | 67.4* | -5.1 | 2.6 | 2.4
COc1ccc(Nc2nc(-c3cc4cccc(OC)c4oc3=O)cs2)cc1 | 19.4 | 6.3 | -2.6 | -7.1 | -0.6 | -0.9
Cc1ccc(NS(=O)(=O)c2ccc3c(c2)C(=O)c2ccccc2C3=O)c(C)c1 | 31.7* | 8.9 | 9.9 | -6.5 | 3.8 | 4.4
CC1=C(C(=O)OCC(C)C)C2(O)C(=O)c3ccccc3C2(O)N1 (stereo not drawn) | 6.3 | -0.5 | 68.2* | -4.0 | 2.3 | -6.0
Cc1onc(NC(=O)NC(=O)c2c(Cl)cccc2Cl)c1Br | 26.4* | -2.6 | -0.2 | 0.4 | 1.8 | -4.7
O=C(CNC(=O)c1ccc(Cl)cc1Cl)OCCOc1ccccc1F | . | . | . | . | . | -1.1
O=c1[nH][nH]c(-c2ccccc2O)c1C(C[N+](=O)[O-])c1cccc(Cl)c1 (stereo not drawn) | 12.0 | 3.0 | 36.1* | 1.6 | 2.0 | -11.7
O=C(O)c1cc(NN=Nc2ccc(Br)cc2)cc([N+](=O)[O-])c1 | 39.8* | 2.1 | 10.1 | 9.3 | 6.2 | -2.4
O=C(CCl)Nc1c(C(=O)Nc2ccc3c(c2)OCCO3)oc2ccccc12 | -0.9 | -0.6 | 36.3* | -6.2 | -8.1 | -4.1
CCCCN(CCCC)CCNC(=O)c1cn(C)c2ccc(S(=O)(=O)N(C)C3CCCCC3)cc2c1=O | 66.2* | -4.4 | 4.7 | 0.7 | 0.3 | -0.1
COc1ccc(-c2[nH]c(-c3ccc(SC)cc3)nc2SCC(=O)Nc2nccs2)cc1 | 70.2* | 35.5* | -23.1 | -11.1 | 5.7 | -3.3
O=C(O)c1[nH]c2ccccc2c1C(c1c(F)cccc1Cl)c1c(C(=O)O)[nH]c2ccccc12 | -0.7 | -1.2 | 41.2* | 1.6 | 12.1 | -7.0
O=C(CCl)N1c2ccccc2OCC1c1ccccc1 (stereo not drawn) | -0.7 | 2.0 | 64.4* | 1.5 | 3.1 | 2.3

Screening results deposited in PubChem by The Scripps Research Institute Molecular Screening Center.
